{"source": "PubChem BioAssay AID624173", "about": "(National Center for Advancing Translational Sciences (NCATS), 2012)", "note": "Out of some 410,000 compounds screened, about 490 (0.12%) were called active. Roughly 1% stayed inconclusive and do not appear here. The list comes from a sample in which actives are over-represented; it also holds similar structures and randomly drawn compounds. Unmarked numbers belong to inactive results. Calls come from the whole dose curve; as a rule, active = well fitted inhibition curve with a large enough effect; inconclusive = small, poorly fitted or top-dose-only effect; inactive = flat fitted curve, though single readings scatter. % is set by controls: 0 for no effect and ±100 for the full control effect; potency is the fitted concentration of half-maximal effect."}
{"molecular_target": "pyruvate kinase (Trypanosoma brucei) (UniProt Q57TT1)", "test": "qHTS of Trypanosoma Brucei Inhibitors; note: nearly all actives have a fitted effect of over 50% in size", "conditions": "TbPYK enzyme, Kinase-Glo Plus ATP luminescence, 45 min; series mostly up to 76.8 µM; activity, negative = inhibition: at the top concentration", "source_text": "Members of the Trypanosomatidae family of parasitic protozoans cause a spectrum of diseases throughout the tropical and subtropical world. Sleeping sickness, caused by two subspecies of Trypanosoma brucei, is endemic to areas of sub-Saharan Africa, while Chagas' disease, a manifestation of Trypanosoma cruzi infection, is prevalent throughout Central and South America. In addition, many species of Leishmania are responsible for a range of cutaneous and visceral diseases, causing ulcers, destructive lesions and kalaazar, a lethal infection of the viscera. These diseases cause severe public health and economic burdens on populations that are often already caught in a tragic cycle of poverty, poor nutrition and disease. Collectively, parasites of the trypanosomatid family infect 30 million people worldwide (~500 million live in endemic areas), and account for ~130K deaths annually. Existing treatments have developed little in the past 50 years, and suffer from toxicity, poor efficacy and resistance; the goal of this project is to develop lead drugs that will be suitable for entry into pre-clinical trials.\nGlycolysis in axenically cultured T. cruzi, representing the intracellular pathogenic stage, is also essential for these parasites. {Engel, 1987} This project aims to discover and optimize selective inhibitors of the glycolytic enzyme pyruvate kinase (PYK) from Trypanosoma brucei, the parasite that causes sleeping sickness. […] Trypanosomatid PYKs show significant differences from their human counterparts including only 47-50% sequence identity and different allosteric and activation properties.{Callens, 1992} To this end, a qHTS was done against the MLSMR to discover inhibitors.\nNIH Molecular Libraries Probe Production Network [MLPCN]\nNIH Chemical Genomics Center [NCGC]\nPI Name: Malcolm Walkinshaw, University of Edinburgh\n2 uL of TbPYK/substrate buffer (columns 1-3, 5-48) are dispensed into Greiner white solid bottom 1536-well assay plates; column 4 receives only TEA buffer as 0x TbPYK controls. Compounds are then transferred via Kalypsys pin tool equipped with 1536-pin array (10 nL slotted pins, V&P Scientific, San Diego, CA). Following addition of compound, 2 uL of ADP (130 uM final concentration, all columns) is added to initiate the reaction. The plates are then incubated at room temperature for 45 minutes. Kinase-Glo Plus reagent is added (3 uL) and plates incubated for 10 minutes, before being transferred to a ViewLux high-throughput CCD imager (PerkinElmer) wherein single end-point measurements of luminescence are acquired using a clear filter. All reagents are diluted in an assay buffer consisting of 50 mM TEA (pH 7.2), 100 mM KCl, 10 mM MgCl2, 0.05% BSA and 0.01% Tween-20.\nAll screening operations will be performed on a fully integrated robotic system (Kalypsys, San Diego, CA) containing one RX-130 and two RX-90 anthropomorphic robotic arms (Staeubli, Duncan, SC). Library plates will be screened starting from the lowest and proceeding to the highest concentration. Vehicle-only plates, with DMSO being pin-transferred to columns 5-48, will be inserted uniformly at the beginning and the end of each library in order to monitor and record any shifts in the background, which can be affected by reagent dispensers or loss in enzyme activity over time. Screening data will be corrected, normalized, and concentration-effect relationships will be derived by using publicly-available curve fitting algorithms developed in-house (http://ncgc.nih.gov/pub/openhts)."}
{"smiles": "COc1ccc(-c2nc3cnc(Oc4ccccc4)nc3n(Cc3cccs3)c2=O)cc1", "activity, negative = inhibition": "1.2%"}
{"smiles": "Cc1cccc(C)c1NC(=O)NC1=CCCN1C", "activity, negative = inhibition": "8.65%"}
{"smiles": "CCc1cc(-c2n[nH]c(=S)n2CC(C)C)cs1", "Potency": "3.16 µM (active)"}
{"smiles": "OCC(CO)NC1C[C@](O)(CO)[C@@H](O)[C@H](O)[C@H]1O", "note": "(stereo partly specified)", "activity, negative = inhibition": "-1.52%"}
{"smiles": "COc1cccc(Cn2c(=O)c(-c3cc(F)cc(F)c3)nc3cnc(OC)nc32)c1", "activity, negative = inhibition": "-4.11%"}
{"smiles": "C=CCN1CCC23c4c5ccc(O)c4O[C@H]2C(=O)CC[C@@]3(O)C1C5", "note": "(stereo partly specified)", "activity, negative = inhibition": "-1.68%"}
{"smiles": "CC(=O)NC(=O)c1ccccc1O", "activity, negative = inhibition": "-5.98%"}
{"smiles": "c1ccc(CN2CC[C@@]3(CCCNC3)C2)cc1", "activity, negative = inhibition": "1.4%"}
{"smiles": "O=c1c(CCc2ccccc2)nc2cncnc2n1C1CC1", "activity, negative = inhibition": "-7.75%"}
{"smiles": "Cc1cn([C@H]2CC(F)[C@@H](CO)O2)c(=O)[nH]c1=O", "note": "(stereo partly specified)", "activity, negative = inhibition": "5.23%"}
{"smiles": "COC(=O)N1CCC2(CCCN(c3ccncc3)C2)CC1", "activity, negative = inhibition": "-0.191%"}
{"smiles": "O=C(c1csnn1)N1CCC[C@@]2(CCN(Cc3nccs3)C2)C1", "activity, negative = inhibition": "-6.04%"}
{"smiles": "CC(=O)OC1C([N+]2(C)CCCCC2)C[C@H]2C3CC[C@H]4C[C@H](OC(C)=O)C([N+]5(C)CCCCC5)CC4(C)C3CCC12C", "note": "(stereo partly specified)", "activity, negative = inhibition": "2.62%"}
{"smiles": "CCOc1ccc(N2C(=O)/C(=C/c3ccc(C)o3)N(C)C2=S)cc1", "Potency": "28.2 µM (active)"}
{"smiles": "CC(C)NC(=O)N1CC[C@@]2(CCCN(C(=O)c3cccc(F)c3)C2)C1", "activity, negative = inhibition": "5.23%"}
{"smiles": "O=S(=O)(O)C(F)(F)C(F)(F)C(F)(F)C(F)(F)F", "activity, negative = inhibition": "6.2% [at 157 µM]"}
{"smiles": "COc1ccc(OC)c([C@H](O)CNC(=O)CN)c1", "activity, negative = inhibition": "4.52% [at 33.2 µM]"}
{"smiles": "CCC(C)C1OC2(C=CC1C)CC1CC(C/C=C(/C)C(OC3CC(OC)C(OC4CC(OC)C(NC(C)=O)C(C)O4)C(C)O3)C(C)/C=C\\C=C3\\COC4C(O)C(C)=CC(C(=O)O1)C34O)O2", "note": "(stereo unspecified)", "activity, negative = inhibition": "-0.993%"}
{"smiles": "O=C(c1ccncc1)N1CCC2(CCCN(C(c3ccccc3)c3ccccc3)C2)CC1", "activity, negative = inhibition": "0%"}
{"smiles": "CO[C@H]1C[C@@H](O[C@@H]2[C@@H](C)O[C@@H](O[C@@H]3/C(C)=C/CC4C[C@@H](C[C@]5(C=C[C@@H](C)[C@H](C6CCCCC6)O5)O4)OC(=O)[C@@H]4C=C(C)[C@@H](O)[C@H]5OC/C(=C\\C=C\\[C@@H]3C)[C@]54O)C[C@H]2OC)O[C@@H](C)[C@@H]1O", "activity, negative = inhibition": "19.1%"}
{"smiles": "COc1cccc(Nc2ncc3ncc(=O)n(C4CC4)c3n2)c1", "activity, negative = inhibition": "-1.66%"}
{"smiles": "CN1CC(O)c2cc(N=NC(N)=O)c(O)cc21", "note": "(stereo unspecified)", "activity, negative = inhibition": "-5.31%"}
{"smiles": "CC(=O)CC(c1ccccc1)C1C(=O)Oc2ccccc2C1=O", "note": "(stereo unspecified)", "activity, negative = inhibition": "-1.9%"}
{"smiles": "Cc1cccc([C@H](C)c2cnc[nH]2)c1C", "activity, negative = inhibition": "0%"}
{"smiles": "COCC(=O)N1CCC2(CCCN(c3ccccc3)C2)CC1", "activity, negative = inhibition": "-0.308%"}
{"smiles": "CC1(C)NC(=O)N(CC(=O)Nc2ccc(-c3ccccc3)cc2)C1=O", "activity, negative = inhibition": "-7.35%"}
{"smiles": "CCC1(c2ccccc2)C(=O)NC(=O)N(C)C1=O", "note": "(stereo unspecified)", "activity, negative = inhibition": "5.1%"}
{"smiles": "Cc1ccnc(SC2CC(=O)N(c3ccccc3)C2=O)n1", "note": "(stereo unspecified)", "activity, negative = inhibition": "-4.81%"}
{"smiles": "N#Cc1ccc(CN2CCCC3(CCN(C(=O)c4ccco4)CC3)C2)cc1", "activity, negative = inhibition": "5.2%"}
{"smiles": "O=c1c2ccccc2nc(-c2ccccc2)n1-c1ccccn1", "activity, negative = inhibition": "3.13%"}
{"smiles": "CCCN(CC)[C@@H](CC)C(=O)Nc1c(C)cccc1C", "activity, negative = inhibition": "1.91%"}
{"smiles": "O=C(c1csnn1)N1CCC2(CC1)CN(c1ncccn1)C2", "activity, negative = inhibition": "0.632%"}
{"smiles": "O=C1C(c2[nH]c3ccccc3c2O)=Nc2ccccc21", "activity, negative = inhibition": "3.08%"}
{"smiles": "COCCn1c(=O)c(-c2cc(F)cc(F)c2)nc2cnc(N3CCNCC3)nc21", "activity, negative = inhibition": "-4.63%"}
{"smiles": "CC(=O)N1CCC2(CCCN(Cc3ccccc3)C2)CC1", "activity, negative = inhibition": "0%"}
{"smiles": "CCCCCCCCCc1ccc(OCCOCCOCCOCCOCCOCCOCCOCCOCCO)cc1", "activity, negative = inhibition": "-7.24%"}
{"smiles": "COc1ccc(S(=O)(=O)NCC(c2ccc(N(C)C)cc2)N2CCCC2)cc1", "note": "(stereo unspecified)", "activity, negative = inhibition": "-3.6%"}
{"smiles": "COc1ccc(CNc2nc(-c3ccc(Cl)cc3)cc(C(F)(F)F)n2)cc1", "activity, negative = inhibition": "2.22%"}
{"smiles": "C/C=C/C=N/NC(=O)c1ccncc1", "activity, negative = inhibition": "6.94%"}
{"smiles": "CS(=O)(=O)N1CCC2(CC1)CN(c1ccncc1)C2", "activity, negative = inhibition": "0.147%"}
{"smiles": "O=C(Nc1cccc(F)c1)N1CC2(CCN(C(=O)c3cnccn3)CC2)C1", "activity, negative = inhibition": "-8.59%"}
{"smiles": "CC(C)NC(=O)N1CC[C@@]2(CCCN(C(=O)c3ccco3)C2)C1", "activity, negative = inhibition": "-8.63%"}
{"smiles": "COc1ncc2nc(-c3ccc(Cl)cc3)c(=O)n(-c3ccccc3)c2n1", "activity, negative = inhibition": "1.82%"}
{"smiles": "C[N+](C)(CCOc1ccccc1)Cc1cccs1", "note": "(tested in a mixture with another compound)", "activity, negative = inhibition": "3.32%"}
{"smiles": "COc1ccc(C(=O)N2CCC[C@@]3(CCN(C(=O)NC(C)C)C3)C2)cc1", "Potency": "inactive"}
{"smiles": "COc1ccc(NC(=O)N2CC3(CCN(C(C)=O)CC3)C2)cc1", "activity, negative = inhibition": "-5.45%"}
